Measured values reported in PubChem BioAssay (NCI).
“And” between values parts separate entries of the source, which are not always exact repeats. Equal values may be shown once. The panel holds about 83,000 compounds, 20% with a hit somewhere; the sample as a whole holds those more often.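 In brief: 96-well plates, 48 h treatment, single concentration, percent growth endpoint.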 Values without a mark were called inactive. The source made the active and inactive calls. How the source made its calls: active means growth percent below 10; inactive means the rest.

Test system: MDA-MB-468 breast
Experiment: NCI-60 one-dose screen, 48 h (100 = growth as untreated, 0 = no growth, -100 = all killed)
Settings: 10 µM unless noted

Structure (SMILES) | growth
Brc1ccc(Nc2csc(-c3ccccn3)n2)cc1 | 97.5%
c1cc(C2CCCCC2)ccc1-c1cnc2nonc2n1 | 2.69% (active)
C1=C(N2CCCC2)CCC1 | 96.2%
OC1OC(COC(c2ccccc2)(c2ccccc2)c2ccccc2)C(O)C(O)C1O (configuration not stated) | 89.7%
O=C(NC1CCCCC1)OCc1c(COC(=O)NC2CCCCC2)c(-c2ccc(Cl)c(Cl)c2)n2c1CCC2 | -61.7% (active)
CCCCN1C(=O)/C(=c2\sc3n(c2=O)NC2C(N=3)N(CC)C(=O)N2CC)c2ccccc21 (configuration not stated) | 14.3%
Cc1cc2c(-c3nc4ccccn4c3N)c(O)c(O)cc2c(O)c1-c1c(C)cc2c(-c3nc4ccccn4c3N)c(O)c(O)cc2c1O | -2.1% (active)
COc1cc2oc(-c3cccc(NC(=O)c4cc(NC(=O)[C@H](C)N)ccc4Cl)c3)cc(=O)c2c(OC)c1OC | 91.1%
O=Nc1ccccc1N=O | 91.7%
Nc1c(C(=O)Nc2cccc3ccccc23)sc2nc3c(cc12)COCC3 | 38.6%
CN(C)c1nc(N)c2nccnc2n1 | 115%
Cc1ccc(S(=O)(=O)OC[C@]23CCC(C)(C)C[C@H]2C2=CC[C@@H]4[C@@]5(C)CCCNC(C)(C)[C@@H]5CC[C@@]4(C)[C@]2(C)CC3)cc1 | -35.1% (active)
CCN(CC)CCCC(Nc1c2ccc(Cl)cc2nc2ccc(OC)cc12)c1ccncc1 (configuration not stated) | 88.5%
CC[C@]12C=CCN3CC[C@@]4(c5cc(NC(=O)CCC(=O)OCc6cn(Cc7ccc(F)cc7)nn6)c(OC)cc5N(C)[C@H]4[C@@](O)(C(=O)OC)[C@@H]1OC(C)=O)[C@@H]32 | 104%
Cc1ccc(-c2nc(SCC(=O)c3ccccc3)nc(Nc3ccc(S(N)(=O)=O)cc3)c2C#N)cc1 | 113%
O=C(Cn1cccc(Nc2ccccc2)c1=O)Nc1ccccc1 | 95.1%
COc1cc(-c2csc(NC(=O)Nc3ccc(Cl)cc3)n2)cc(OC)c1OC | 13.5%
CCOC(=O)/C(C#N)=C1/C(=O)Nc2ccccc21 | 134%
COc1cccc(CNCCN2C(=O)c3ccc4c5c(ccc(c35)C2=O)C(=O)N(CCNCc2cccc(OC)c2)C4=O)c1 | 89.9%
C/C(=N\NC(=O)Cn1c(-c2ccc(S(C)(=O)=O)cc2)nc2ccccc21)c1ccc(Cl)cc1 | 98.3%
CCOC(=O)c1ccccc1OC(=O)NNc1ccccc1 | 83.2%

Structure (SMILES) | growth
CCCCCN1C=C/C(=C\C(=O)N(C)c2ccccc2Br)c2ccccc21 | 71.2%
O=C(Nc1ccc(-n2ccc3c(NC(=O)c4ccccc4)ncnc32)cc1)Nc1ccc(Cl)c(C(F)(F)F)c1 | -56.3% (active)
CCN1CCN(C(=O)[C@]23CC[C@@H](C)[C@H](C)[C@H]2C2=CC[C@@H]4[C@@]5(C)C/C(=C/c6cccc(OC)c6OC)C(=O)C(C)(C)[C@@H]5CC[C@@]4(C)[C@]2(C)CC3)CC1 | 16.4%
O=C1C(=O)c2c(nc3ccc(Br)cn23)-c2ccccc21 | -58% (active)
COc1cc(-c2nc(Nc3nc4ccccc4s3)[nH]c(=O)c2C#N)cc(OC)c1O | 105%
CCOC(=O)c1cc(C(=O)c2cc(OC)cc(OC)c2)n2nc(C)ccc12 | 29.8%
CCCCCCCCN(CCCCCCCC)C(=O)CCl | 79.9%
Cc1c(NC(=O)CSc2nc3sc4c(c3c(=O)n2-c2ccc(Cl)cc2)CCCC4)c(=O)n(-c2ccccc2)n1C | 89.8%
Cc1ccc2c(ccc3c[n+]4c5ccccc5ccc4n32)c1 | -56.3% (active)
c1ccc(Nc2ccccn2)nc1 | 93.3%
CC1=CC(=C(c2ccc(N)cc2)c2ccc(N)cc2)C=CC1=N | -13.6% (active) and -1.34% (active)
COc1cccc(-c2nn(C)c3sc(C(=O)NCCN4CCN(c5ccccc5F)CC4)cc23)c1 | 45.9%
CCc1ccc(C2=C/C(=C/c3ccccc3)C(=O)N2CCc2ccc(S(N)(=O)=O)cc2)cc1 | 109%
Cc1ccc(-c2csc3nc(C)c(CCCl)c(=O)n23)cc1 | 83.6%
O=C(Nc1ccc(Cl)c(Cl)c1)Nc1ccccc1O | 0.995% (active)
NC(C(=O)O)C(O)c1ccc(OCc2ccccc2)c(OCc2ccccc2)c1 (configuration not stated) | 104%
COc1cc2c(c3c1c(=O)c1cccc(F)c1n3C)C=CC(C)(C)O2 | 42.7%
Cc1cc(C(=O)Nc2cc(Nc3ncccc3-c3ncnc4nc[nH]c34)ccc2F)cc(C(F)(F)F)c1 | 93.6%
CC(=O)OC(OC(C)=O)C1CCCO1 (configuration not stated) | 99.5%
CN1CCN(c2ccc(NC3=C(Cl)C(=O)c4ncccc4C3=O)cc2C(F)(F)F)CC1 | -79.2% (active)
COC(=O)/C=C1\SC(=Nc2ccc(C(F)(F)F)cc2)N(CCc2c[nH]c3ccccc23)C1=O | -66.3% (active)

Structure (SMILES) | growth
O=C1/C(=C/c2ccc(F)cc2)CN(C(=O)C(Cl)Cl)C/C1=C\c1ccc(F)cc1 | -47% (active)
CN1CCN(Cc2ccc(C(=O)Nc3cncc(C#Cc4cnc(N)c5ccccc45)c3)cc2C(F)(F)F)CC1 | -61.9% (active)
CCOC(=O)c1cnn(-c2nc(-c3ccc(F)cc3)c(C#N)c(N3CCOCC3)n2)c1N | 92.6%
COc1ccc(C2C(C#N)=C(/N=C/c3ccc(Cl)cc3)Oc3c2sc2c(C)cccc32)cc1 (configuration not stated) | 21.4%
Clc1ccc2c(NCCNc3nc(N4CCCCC4)nc4ccccc34)ccnc2c1 | -31.7% (active)
O=C1c2cc3c(cc2-c2c1c1ccc(Cl)cc1c(=O)n2CCCNCCO)OCO3 | -91.6% (active)
O=C(CSc1nc2ccccc2c(=O)n1-c1ccccc1)N/N=C/c1ccc(Oc2ccc(Cl)cc2)cc1 | 71.6%
O=C1Nc2ccc(C(=O)O)c(O)c2C1=O | 108%
O=C(Oc1cccc2ccccc12)Oc1cccc2ccccc12 | 117%
O=C1OCC2=C1C(c1ccc3c(c1)OCO3)CC(=O)N2c1cccc(Cl)c1 (configuration not stated) | 88.1%
Cc1ccc(-c2nc3ccccc3c(=O)n2/N=C/c2cccc3ccccc23)cc1 | 80.9%
O=S(=O)(NCCNc1cc(-c2cn(-c3ccccc3)nc2-c2cccc(O)c2)ccn1)c1ccccc1 | 34.2%
CCSc1nc2c([nH]1)c(=O)n(C)c(=S)n2C | 109%
CCOC(=O)C(COS(C)(=O)=O)(COS(C)(=O)=O)C(=O)OCC | 122%
Cc1cc(NC(=O)c2cnc(N3CCN(CCOCCOCCOCCOCCC(=O)N[C@H](C(=O)N4C[C@H](O)C[C@H]4C(=O)N[C@@H](C)c4ccc(-c5scnc5C)cc4)C(C)(C)C)CC3)cn2)c2ncccc2c1 | -57.9% (active)
O=C1CCC(N2C(=O)c3ccc(NS(=O)(=O)c4ccccc4OC(F)(F)F)cc3C2=O)C(=O)N1 (configuration not stated) | 10.1%
O=C(O)Cc1cccc2ccccc12 | 121%
CC1C(=O)NC2=Nc3ccccc3C(=O)NN21 (configuration not stated) | 93.7%
CCCCOC(OCCCC)c1ccccc1 | 104%
Clc1ccccc1-c1nc2ccccc2[nH]1 | 88.3%
CCOc1ccc(NC(=O)CSc2oc(-c3ccccc3)nc2S(=O)(=O)c2ccc(F)cc2)cc1 | 58.4%

Structure (SMILES) | growth
Cn1cc(-c2csc(-c3c[nH]c4ccc(F)cc34)n2)c2ccnc(Cl)c21 | 15%
COC(=O)c1ccc2c(c1)NC(=O)[C@@H]1CCCN21 | 109%
COC(=O)c1cnc2c(c1)Oc1ccc(Cl)cc1-c1cc(C)nn1-2 | 92%
O=c1ccc2cc3ccccc3cc2[nH]1 | 99%
Nc1c(C(=O)Nc2cccc([N+](=O)[O-])c2)sc2nc3c(cc12)C(O)CCC3 (configuration not stated) | 53.5%
COc1ccc(OC)c(CCn2cncc2-c2c[nH]c3cc(Br)ccc23)c1 | -5.69% (active)
Cc1ccc(S(=O)(=O)N2C/C(=C\c3cc(F)cc(F)c3)C(=O)/C(=C/c3cc(F)cc(F)c3)C2)cc1 | -43.3% (active)
Cc1nc(Nc2n[nH]c3c2CN(C(=O)N[C@H](CN(C)C)c2ccccc2)C3(C)C)c2sccc2n1 | -44.3% (active)
CN(C)CCNC(=O)c1ccc(-c2nc3ccc4[nH]ncc4c3c3c2CCC3)cc1 | -55.3% (active)
Cc1nc2ncccc2nc1Nc1ccc(S(=O)(=O)Nc2cncs2)cc1 | 97.7%
Cc1ccc(NC(=O)C2CCC(CN3CCN(C)CC3)CC2)cc1Nc1nccc(-c2cccnc2)n1 (configuration not stated) | 94.8%
O=C(N[C@@H]1CCCc2ccccc21)[C@H](CCC(=O)N1CCN(C2CCCCC2)CC1)N1C(=O)[C@@H](N2C(=O)OC[C@@H]2c2ccccc2)[C@H]1/C=C/c1ccccc1 | -34.6% (active)
O=C(N/N=C/c1ccc2c(c1)OCO2)c1ccncc1 | 116% and 124%
CCCS(=O)(=O)c1nc(NC2CC2)cc(-c2ccc3c(ccn3C3CC(C)(C)NC(C)(C)C3)c2)n1 | -72.4% (active)
C#C[C@]1(O)CC[C@H]2[C@@H]3CC=C4c5sc(C6CCOCC6)nc5CC[C@]4(C)[C@H]3CC[C@@]21C | 68.5%
Cc1csc(/N=C(N)/N=C(\N)c2cccc(Br)c2)n1 | 79.7%
O=C(Cc1ccc(OCc2ccccc2)cc1)NCc1ccc2c(c1)OCO2 | 81.5%
O=C(O)c1ccc(OCc2ccccc2)cc1 | 104%
COc1ccc(O)c(-c2cc(-c3ccccc3)c(C#N)c(=O)[nH]2)c1 | 92.8%
